Hits are enriched below; roughly 7.1% of the tested compounds scored in any of these assays.
LASV entry inh – inhibitors of Lassa virus binding or entry into cells; Lassa virus pseudotyped entry inhibition, cell-based qHTS; Potency, µM (titrated, usually from 49.2 µM), actives largely listed as inhibitors; 18,000 compounds, 4.1% hits; AID 720533
MARV entry inh – Marburg virus entry inhibition | Marburg virus pseudotype entry/binding inhibition, cell-based | Potency, µM (top dose mostly 49.2 µM), actives largely listed as inhibitors | 18,000 compounds, 6.5% hits | AID 720532
Numbers stand for hits; - = inactive; ? = inconclusive; . = no result given; [ ] = remark or other dose. The call rests on the fitted dose curve; tested in HEK293 cells.

SMILES | LASV entry inh | MARV entry inh
COc1cccc(-c2cc(=O)c3cc(NC(=O)c4ccccc4)ccc3[nH]2)c1 | ? | 7.1µM
C=C1CC[C@H](O)C/C1=C\C=C1/CCC[C@]2(C)[C@@H]([C@H](C)CCCC(C)C)CC[C@@H]12 | ? | -
COc1cccc([C@@H]2Oc3ccc(OC)cc3[C@H](O)[C@@H]2O)c1 | -[8.59 µM] | -[8.59 µM]
Fc1ccc(-c2cc(-c3cn[nH]c3-c3ccccn3)ccn2)cc1 | - | -
C=C1CN2C(=NC(c3ccccc3)C(C(=O)OC)=C2C)O1 (centres undefined) | -[8.59 µM] | -[8.59 µM]
C/C=C1\NC(=O)[C@H]2CSSCC/C=C/[C@H](CC(=O)N[C@H](C(C)C)C(=O)N2)OC(=O)C(C(C)C)NC1=O (some centres undefined) | 3.2µM | 1.1µM
COc1ccccc1C(=O)N(Cc1cc2cc3c(cc2nc1N(C)C)OCO3)CC1CCCO1 (centres undefined) | 11µM | 13µM
CN(C)Cc1ccccc1-c1nc(NCc2ccccc2)c2ccccc2n1 | ? | 10µM
C=CCN1[C@H](C)[C@@H](c2ccccc2)Oc2c(Cl)cccc2S1(=O)=O | - | -
O=S1(=O)c2cc(Cl)ccc2Oc2ccccc2CN1Cc1cccc(F)c1 | - | ?
Oc1ccc(OCc2ccccc2)cc1 | ? | -
C/C1=C2N=C(/C=C3N=C(/C(C)=C4\[N-]C(C(CC(N)=O)C4(C)CCC(=O)NCC(C)OP(=O)([O-])OC4C(CO)OC(n5cnc6cc(C)c(C)cc65)C4O)C4(C)N=C1C(CCC(N)=O)C4(C)CC(N)=O)C(CCC(N)=O)C\3(C)C)C(CCC(N)=O)C/2(C)CC(N)=O.[CH3-].[Co+3] (centres undefined) | 2.5µM | 3.2µM
CCC(C)CN1C(=O)NC(c2ccccc2)C(C(=O)OC)=C1C (centres undefined) | . | -[8.59 µM]
CC1=C(O)C(=O)[C@H]2O[C@@H]2C1=O | 11µM | -
COC1=C(C(=O)c2ccccc2)C(=O)[C@@]2(CC=C(C)C)C[C@H](C(=O)OCC(F)(F)F)C(C)(C)[C@@]1(CC=C(C)C)C2=O | -[8.59 µM] | -[8.59 µM]
CC(CCN1CCCCc2nc(C)c(C)cc21)=NO[C@@H](C)c1cn([C@H](CO)Cc2ccccc2)nn1 | -[8.59 µM] | -[8.59 µM]
CCN(CC)CCOc1ccc2c(c1)C(=O)c1cc(OCCN(CC)CC)ccc1-2 | ? | 6.3µM
COc1cccc(CO[C@H]2C=C[C@@H](c3ccccc3)O[C@H]2CBr)c1 | -[8.59 µM] | -[8.59 µM]
CC(C)C[C@@H]1COc2cccc(NN3CCN(C)CC3)c2S(=O)(=O)N1 | - | -
O=C1[C@H]2[C@@H]3[C@@H](O)[C@H](O)CC(=NOCc4ccccc4)[C@H]3CC[C@H]2C(=O)N1C1CCCCC1 | -[8.59 µM] | -[8.59 µM]
CCOC(=O)[C@@]12[C@@H]3[C@@H](CCN3C(=O)N[C@H]1c1ccccc1)C2(C)C | . | -[8.59 µM]
CCOC(=O)CCN1C(=O)[C@@H]2[C@H]3[C@H](O)[C@H](O)CC(=NNC(=O)OCc4ccc(OC)cc4)[C@H]3CC[C@H]2C1=O | . | -[8.59 µM]
O=C1NCN(c2ccccc2)C12CCN(CCCOc1ccc(F)cc1)CC2 | 16µM | 18µM
CC(C)(C)NC[C@@H](O)COc1cccc2[nH]c(C#N)cc12 | - | -
Cn1ccc2c(C=Cc3ccc(F)cc3)cc3c(c21)C1CCC3C1 (centres undefined) | - | -
SMILES | LASV entry inh | MARV entry inh
C=CCOC(=O)C1=C(C)N(CC)C(=O)NC1c1ccccc1 (centres undefined) | -[8.59 µM] | -[8.59 µM]
COC(=O)[C@@H]1[C@@H](c2cccc(C(F)(F)F)c2)NC(=O)N(Cc2ccccc2)[C@@H]1C | -[8.59 µM] | -[8.59 µM]
c1ccc(Nc2ncc(-c3ccccc3)o2)cc1 | 5µM | -
CN1[C@@H](CC(=O)c2ccccc2)CCC[C@H]1C[C@H](O)c1ccccc1 | ? | 28µM
Cc1cnc(CNc2ncnc3ccc(-c4ccccc4CN(C)C)cc23)cn1 | - | -
CC(C)/C(O)=C1/C(=O)OC(c2ccoc2)[C@@]2(C)C(O)C(O)[C@@]34OC5(C)OC67CC(C)(C(O)[C@@]6(O)C(O)[C@@]3(O5)C12)C(CC(=O)O)[C@@]74C (some centres undefined) | - | -
CCN1C(=NCc2cccc(C(F)(F)F)c2)NC(c2cccs2)C(C(=O)OC)=C1C (centres undefined) | -[8.59 µM] | ?
CCCCCC1=CC2=C(C(=O)OC)C(c3ccccc3)NC(=O)N2CC1 (centres undefined) | -[8.59 µM] | -[8.59 µM]
O=C(C=Cc1ccc2c(c1)OCO2)c1ccc(F)cc1 | -[8.59 µM] | -[8.59 µM]
CCCNC(=O)OC[C@H]1O[C@H](CCON=C2c3cc(OC)ccc3O[C@H](c3cccc(OC)c3)[C@H]2O)C=C[C@H]1Oc1ccc(OC)cc1 | -[8.59 µM] | ?
c1ccc(C2(c3ccccc3)CC2C2=NCCN2)cc1 (centres undefined) | - | -
CC(=C\c1ccccc1)/C=C1/SC(=S)N(CC(=O)O)C1=O | - | -
CN(C)CC/C=C1\c2ccccc2COc2ccccc21 | - | 10µM
NC(=O)c1ccc([N+](=O)[O-])cc1Cl | - | -
OCCOCCN1CCN([C@@H](c2ccccc2)c2ccc(Cl)cc2)CC1 | - | ?
C=CC(C)(C)c1[nH]c2ccccc2c1C1=C(O)C(=O)C(c2c[nH]c3c(CC=C(C)C)cccc23)=C(O)C1=O | 14µM | -
CC(=O)[O][Hg][c]1ccccc1 | 0.5µM | ?
CC1(C)CC[C@]2(C(=O)O)CC[C@]3(C)C(=CCC4[C@@]5(C)CC[C@H](O)C(C)(C)C5[C@H](O)C[C@]43C)C2C1 (some centres undefined) | 31.6µM | -
Nc1c2ccccc2nc2ccccc12 (tested in a mixture with another compound) | - | 7.1µM
COc1cc(OC)c2c(-c3ccccc3)cc(=O)oc2c1C(CCN1CCOCC1)c1ccc2c(c1)OCO2 (centres undefined) | ? | 10µM
CC(C)CON=C1C[C@@H](O)[C@@H](O)[C@@H]2[C@H]3C(=O)N(C[C@@H]4CCCO4)C(=O)[C@@H]3CC[C@H]12 | -[8.59 µM] | -[8.59 µM]
C=C(C[C@@]1(C(=O)OC)C=C[C@@H](C)[C@H](c2ccccc2Br)N1C(=O)C(F)(F)F)c1ccccc1 | -[8.59 µM] | -[8.59 µM]
C=C(C)CCCN1C=C(C(=O)OCC)C(c2ccccc2)NC1=O (centres undefined) | . | -[8.59 µM]
N#Cc1ccccc1OC[C@H](O)CNCCNC(=O)Nc1ccccc1 | - | -
c1nc(NC2CCNCC2)c2cc(-c3ccc4c(c3)OCO4)ccc2n1 | - | ?
SMILES | LASV entry inh | MARV entry inh
O=C1CC[C@@]2(O)[C@H]3Cc4ccc(O)c5c4[C@@]2(CCN3CC2CC2)[C@@H]1O5 | - | -
CN(C)c1nc(NC2CCC(NC(=O)c3ccc(F)c(F)c3)CC2)nc2ccccc12 (centres undefined) | 16µM | 2.8µM
COc1ccc(O)c(C(C)(C)C)c1 | - | ?
O=C(OCc1cn([C@@H]2C[C@H](c3ccccc3)N(CC3CCCCC3)C[C@@H]2O)nn1)c1ccccc1 | - | -
O=C(c1ccc(N2CCC(NCCCn3ncc4ccccc43)CC2)cc1)N1CCc2ccccc2C1 | ? | 20µM
Nc1nc(F)nc2c1ncn2[C@@H]1O[C@H](CO)[C@@H](O)[C@@H]1O | - | -
COc1cc2c(cc1OC)-c1c(O)c(OC)cc3c1[C@H](C2)N(C)CC3 | - | -

Source: PubChem
